Laboratory results taken from PubChem BioAssay.
Values joined by “and” are separate entries in the source; they are usually repeats but may differ in a detail not shown here. Identical values can stand only once. Active and inactive are the calls of the source.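 Rule for the calls, unless noted: active = mean z-score across replicates of 1.96 or higher in either the MELAS or the Rieske mutant cell line; inactive = the rest.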

How the values were obtained:
[1] = modulation of C. elegans fzo-1 (AID 1259413; call rule not given here;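 note: fzo-1 mutant C. elegans worms in liquid wells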); conditions: C. elegans fzo-1 modulator screen, mean read-out; stronger effect = higher value
[2] = tested on: Aerobactin synthetase IucA (Klebsiella pneumoniae); test: inhibition of K. pneumoniae IucA enzyme – biochemical, Tocris library, absorbance (AID 1345561; call rule not given here;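 note: 100% = enzyme without compound and 0% = no enzyme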); conditions: purified IucA enzyme assay, absorbance (OD) read-out; stronger effect = lower value;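 tested at 8 µM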
[3] = viability loss with induced miR-34 in A549 – imaging, A549 dox-inducible miR-34, nuclei and caspase counts, primary screen (AID 1347080;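 active = compounds whose cell count with miR-34 switched on is under 0.7 times the count with it off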); conditions: A549 miR-34 inducible, Hoechst nuclei count, 48 h
[4] = EMT-state selective cytotoxicity in co-culture – imaging, PC-3E GFP, TEM4-18 mCherry, primary screen (AID 1345086;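 active = compounds killing one labelled cell type while sparing the other, by normalised counts and ratio limits, not self-fluorescent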;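 for all read-outs here: cells exposed to compound for 72 h before imaging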;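 for red/green cell ratio (normalised): normalised mesenchymal count divided by normalised epithelial count so high means epithelial killing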); conditions: PC-3E GFP / TEM4-18 mCherry co-culture, imaging cell counts, at 1 µM; for red/green cell ratio (normalised): actives lie on both sides, counts scaled to control wells, 1 = unselective
[5] = blockers of cellular phospholipid synthesis – cell-based, LOPAC library, screen 4, primary screen (AID 1347384; call rule not given here); conditions: animal cells, phospholipid biosynthesis inhibition screen; at 10 µM
[6] = MELAS cybrid and Rieske KO viability enhancers – cell-based, MELAS cybrids, Rieske KO mouse fibroblasts, CellTiter-Glo, primary screen (AID 1508586); conditions: low glucose;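 note: z relative to plate mean and SD of compound and empty wells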
[7] = stronger effect = lower value, cell number ratio, induced over uninduced
[8] = measured here: relative caspase fold change +Dox/-Dox
[9] = measured here: total cells with miR-34 induction, stronger effect = lower value
[10] = measured here: total cells without miR-34 induction
[11] = measured here: epithelial PC-3E GFP cell survival
[12] = measured here: mesenchymal TEM4-18 mCherry cell survival
[13] = MELAS cybrid survival, CellTiter-Glo 48 h, stronger effect = higher value
[14] = Rieske KO mouse fibroblast survival, CellTiter-Glo 72 h

| SMILES | mean signal [1] | remaining activity [2] | fold change [3, 7] | fold change [3, 8] | cell count [3, 9] | cell count [3, 10] | red/green cell ratio (normalised) [4] | normalised cell number [4, 11] | normalised cell number [4, 12] | outcome [5] | z-score [6, 13] | z-score [6, 14] |
| --- | --- | --- | --- | --- | --- | --- | --- | --- | --- | --- | --- | --- |
| CCN(CC)CC1CCCCN1CC(=O)N1c2ccccc2C(=O)Nc2cccnc21 (centres undefined) | 227 (inactive) | 116% (inactive) | 0.915 (inactive) and 0.926 (inactive) | 1.68 and 0.696 | 10100 and 9240 | 11000 and 9980 | – | – | – | – | – | – |
| O=C(NCCN1CCOCC1)c1ccc(Cl)cc1 | 247 (inactive) | – | – | – | – | 10300 and 10900 and 9280 | 0.88 (inactive) | 0.89 | 0.79 | inactive | 0.188 (inactive) and 0.694 (inactive) | 0.0884 and 0.188 |
| NC1CCN(c2nc3c(cc2F)c(=O)c(C(=O)O)cn3-c2ccc(F)cc2F)C1 (centres undefined) | 292 (inactive) | – | 0.986 (inactive) and 0.879 (inactive) | 1.53 and 1.43 | 9740 and 8420 | 9880 and 9570 | 0.9 (inactive) | 1.14 | 1.02 | – | -0.38 (inactive) and 0.118 (inactive) | -2.21 and -0.244 |
| O=C1CC2(CCCC2)CC(=O)N1CCNCC1COc2ccccc2O1 (centres undefined) | 200 (inactive) | 96.6% (inactive) | 0.839 (inactive) and 0.901 (inactive) | 1.72 and 0.868 | 8960 and 8470 | 10700 and 9400 | – | – | – | – | – | – |
| CCc1oc2ccccc2c1C(=O)c1cc(Br)c(O)c(Br)c1 | 252 (inactive) | – | – | – | – | – | 0.88 (inactive) | 1.08 | 0.95 | – | -0.224 (inactive) and 0.135 (inactive) | -0.158 and -0.137 |
| CN1CCCCC1CCN1c2ccccc2Sc2ccc(S(C)=O)cc21 (centres undefined) | 243 (inactive) | – | 0.812 (inactive) and 0.898 (inactive) and 0.879 (inactive) | 1.32 and 2.22 and 1.93 | 7930 and 7130 and 7860 | 9770 and 7940 and 8940 | 1.05 (inactive) | 1.11 | 1.16 | – | 0.0731 (inactive) and 0.00466 (inactive) | -0.192 and -0.653 |
| COc1ccc(CN2CCN(C(c3ccc(F)cc3)c3ccc(F)cc3)CC2)c(OC)c1OC | 204 (inactive) | – | – | – | – | – | 1.08 (inactive) | 0.96 | 1.03 | – | -0.49 (inactive) and -0.685 and -0.348 (inactive) | -0.282 and 2.06 and 1.06 |
| Nc1ccc(O)c(C(=O)O)c1 | 261 (inactive) | – | – | – | – | – | 1.19 (inactive) | 1.04 | 1.24 | – | -0.293 (inactive) and -0.757 (inactive) and 0.532 (inactive) | 0.059 and -0.214 and -0.391 |
| COC(=O)C1=C(C)NC(C)=C(C(=O)OCC(C)C)C1c1ccccc1[N+](=O)[O-] (centres undefined) | 228 (inactive) | – | – | – | – | – | 0.97 (inactive) | 1.11 | 1.08 | – | -0.516 (inactive) and 0.43 (inactive) and -1.18 (inactive) | 0.274 and 1.45 and 0.961 |
